Measured values published in ChEMBL document CHEMBL4513216, “Probing the Open Global Health Chemical Diversity Library for Multistage-Active Starting Points for Next-Generation Antimalarials” (ACS Infect Dis, 2020).
In all, about 65,000 compounds went through this assay and about 2,100 (3.2%) showed an effect of 50% or more. The median lay at about -52%. The sample holds strong results, similar compounds and a random draw of the others, so the mix is not that of the screen.

These compounds were tested on Plasmodium falciparum (assay: Screen against P. falciparum Asexual Blood Stage (ABS), at 5uM). Settings: tested at 5 uM.
Type: functional, Dd2

| SMILES | INHIBITION |
| --- | --- |
| Fc1cnc(N2CCCC3(CCN(Cc4ccoc4)C3)C2)nc1 (stereo unspecified) | 73.7% |
| O=C(Nc1ccccc1)[C@H]1CN2CC[C@H]1C[C@@H]2Cn1cc(CCO)nn1 | -52.4% |
| CCc1noc(CN(C)CCC(=O)Nc2ccc(C#N)c(Cl)c2)n1 | 11.3% |
| CN1CCO[C@@H]2CN(S(=O)(=O)c3cccnc3)C[C@@H]2C1 | -79% |
| O=C(CC1CC1)N[C@@H]1CN(Cc2ccccn2)C[C@@H]2CCCO[C@@H]21 | -65.3% |
| Cc1cc(CN2C[C@@H]3COC[C@]3(COCC(=O)N(C)C)C2)no1 | -23% |
| CNC(=O)CN1CC[C@H]2CN(C(=O)c3ccc(C)nc3)C[C@H]2C1 | -17.9% |
| Cc1nnc([C@@H]2C[C@H]3CN(C4CCC4)C[C@H]3O2)[nH]1 | -81.6% |
| CC(C)=CCN1C(=O)[C@@H]2CC[C@H]1CN(Cc1cccnc1N)C2 | -11.1% |
| Cc1ccc(-n2nnc(CC(=O)N3CCN(C(C)C)CC3)c2C)cc1 | -42.3% |
| Fc1ccccc1CC1CCN(Cc2ccccn2)CC1 | 70.4% |
| c1cncc(OC[C@@]23CCO[C@@H]2CCN(Cc2cccs2)C3)c1 | -5.17% |
| COc1nc(C)ccc1CNc1cc(N2CCCC2CO)ncn1 (stereo unspecified) | -50.3% |
| CCc1ccccc1OCCN(C)C(=O)CN1CCCC1 | 75.4% |
| O=C(Cc1ccsc1)N1C[C@@H]2OCCN(CC3CC3)[C@@H]2C1 | -48% |
| CN(C)CCN1CCN(Cc2nccs2)Cc2cccnc21 | 5.69% |
| c1ccc(CO[C@@H]2CN(Cc3ccoc3)[C@@H]3COC[C@@H]32)nc1 | -37.1% |
| O=C(c1cc2cc(F)ccc2[nH]1)N1CCC(Nc2ccc(F)cc2)CC1 | -1.01% |
| Cc1noc(CN2CC=C(c3c[nH]c4ncccc34)CC2)n1 | -31.2% |
| Cc1nc(C2(NCC(=O)NC(=O)Nc3ccccc3)CCCCC2)no1 | -126% |
| O=C1NCC2(CCCN(Cc3cccnc3)C2)Oc2ccccc21 (stereo unspecified) | -134% |
| Cc1ccc2c(c1)C(N(C)C)CC21CCN(CCO)CC1 (stereo unspecified) | 74.8% |

| SMILES | INHIBITION |
| --- | --- |
| NCC1(c2cccc(C(F)(F)F)c2)CC1 | -97.7% |
| OCCN1CCC(c2cncc(-c3cccc(Cl)c3)n2)CC1 | 71.1% |
| c1cnc(N2C[C@H]3CCN(Cc4ccncc4)C[C@H]3C2)nc1 | -82.6% |
| COc1cccc2c(=O)n(C3CCCNC3)cnc12 (stereo unspecified) | -35.5% |
| FC(F)(F)c1cc(C2CCNCC2)nc(-c2ccsc2)n1 | 89.2% |
| CN1CCN(C[C@H]2OC[C@@H]3CCN(Cc4ccsc4)C[C@@H]32)CC1 | 77.7% |
| CN(C)[C@@H]1CCN(c2ncccn2)[C@H]1Cc1ccccc1 | 78.1% |
| Cc1nc(CC(=O)N2CCN(C)CC2c2ccccc2)cs1 (stereo unspecified) | -76.9% |
| Cc1cc(CN2C[C@@H]3CN(Cc4ccsc4)CCO[C@@H]3C2)no1 | -101% |
| Cn1cc(CN2C[C@H]3CN(c4cncnc4)C(=O)[C@H]3C2)cn1 | -44.8% |
| Cc1nccc([C@@H]2C[C@@H]3CCN(Cc4ccco4)C[C@H]3O2)n1 | -17.2% |
| Fc1ccc(F)c(CN2CCC(c3cc4ncccc4cn3)CC2)c1 | 76% |
| Clc1ccc(-n2nnnc2C2(NCc3ccco3)CCCCC2)cc1 | 5.42% |
| Cc1cccc(OC(C)C(=O)NCC2(N(C)C)CCCC2)c1 (stereo unspecified) | 81.4% |
| Cc1cccc(CN2CCCCC23CCNC3)n1 (stereo unspecified) | 25.4% |
| Cc1nc(CN2CCN3C[C@H](Oc4cncnc4)C[C@H]3C2)cs1 | -50.1% |
| COCCn1cc(NC(=O)NC(C)Cc2c(F)cccc2F)cn1 (stereo unspecified) | -151% |
| Cc1cccc(CN2C[C@H](OCc3csc(C)n3)[C@H]3COC[C@H]32)n1 | -75.9% |
| O=C(c1cc(-n2cnnn2)ccc1Cl)N1CCC2(CC1)OCCO2 | -29.7% |
| CN(C)CCN(Cc1cccnc1)C(=O)c1ccn(-c2ccccc2)n1 | 87.4% |
| Cc1noc([C@@H]2C[C@H]3OCC[C@H]3N(C(C)C)C2)n1 | -89.1% |
| COc1ccc(CCNCc2ccco2)cc1OC | 5.79% |

| SMILES | INHIBITION |
| --- | --- |
| c1coc(CNc2ncc3c(n2)C2(CCNC2)COC3)c1 (stereo unspecified) | -66% |
| O=C1NCC2(CCCN(Cc3ccncc3)C2)Oc2ccccc21 (stereo unspecified) | -7.11% |
| c1ccc(O[C@H]2CC[C@H]3[C@H]2OCCN3Cc2nccs2)nc1 | -64.9% |
| O=C(N1CCCO1)[C@@]12CCO[C@@H]1CCN(Cc1cccnc1)C2 | -54.2% |
| Cc1ccc(CN2CCO[C@H]3[C@@H](OCc4cccnc4)CC[C@@H]32)o1 | 3.59% |
| COCC1COCCC12CCN(C(=O)Cc1cccc(OC)c1)CC2 (stereo unspecified) | -3.52% |
| CCCS(=O)(=O)CC(=O)N1CCCC1c1noc(C2CC2)n1 (stereo unspecified) | -40.7% |
| O=C(NCC(=O)N1CCC2(CC1)OCCO2)c1ccoc1 | -196% |
| CCN(C)S(=O)(=O)NCC1CCCN(Cc2ccccc2F)C1 (stereo unspecified) | 74.5% |
| CN1CCCC(c2cccc(Cc3ccccc3Cl)n2)C1 (stereo unspecified) | 70.3% |
| CN(Cc1ccon1)c1nc(-c2ccccn2)nc2c1CCNCC2 | 76.3% |
| CCN1C(=O)C2(CCCCC2)NC12CCSCC2 | -40% |
| COCCn1cc(C(=O)NCCS(N)(=O)=O)c2ccccc21 | -110% |
| c1ccc(N2CC3(CCN(Cc4cccnc4)C3)C2)nc1 | -13.8% |
| CNC(=O)c1ccc2c(c1)C1(CCN(CCOC)CC1)C(=O)N2 | -12.8% |
| COCCN1CCOCC2(C1)CN(C(=O)c1conc1C)CCO2 (stereo unspecified) | -10.5% |
| OCCCN1CCc2[nH]nc(C(c3ccccc3)c3ccccc3)c2C1 | 73% |
| CC(C)c1nccc(C2(c3ccccc3Cl)CCNCC2)n1 | 83.4% |
| Cn1cc(N2C[C@@H]3CN(Cc4ccccn4)C[C@@H]3C2=O)cn1 | -120% |
| N#Cc1ccc(NCCc2n[nH]c(=O)[nH]2)cc1Cl | -36.1% |
| Cc1cccnc1CC(C)NC1CCSCC1 (stereo unspecified) | 23.6% |
| COc1ccc(Cl)cc1CN(C)C(=O)CN1C(=O)CCC1C (stereo unspecified) | -38.8% |
